# Most compounds without a hit are left out; they make up all but 9.3% or so of the library.
# SMN2 splice enh – qHTS Assay for Enhancers of SMN2 Splice Variant Expression | HEK293 SMN2-luciferase splicing reporter, luminescence, 30-36 h | 210,000 compounds, 2.8% hits | AID 1458, 2008 | Potency, µM (top dose mostly 46.1 µM), for inactives: at the highest dose activity change, positive = activation, most hits filed as activators; note: % of control where 0% means no effect; nearly all actives have a fitted effect of over 55% in size
#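 HEK293 cells carry an SMN2 minigene-luciferase reporter in which exon 7 inclusion puts luciferase in frame. Cells were seeded at 2000 cells/well, attached for 10-12 hours, then exposed to compounds for 30-36 hours at 37C before ONE-Glo luminescence.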
# ELG1 repair inh – qHTS screen for small molecules that inhibit ELG1-dependent DNA repair in human embryonic kidney (HEK293T) cells expressing luciferase-tagged ELG1 | HEK293T ELG1-luciferase reporter, luminescence, 16 h; DNA damage induced by 5-fluorouridine | Potency, µM (series often up to 46.1 µM), without a hit: at the highest dose activity change, negative = inhibition, usual class: inhibitors | 330,000 compounds, 2.3% hits | AID 504467, 2011; note: % is set by controls: 0 for no effect and ±100 for the full control effect; nearly all actives have a fitted effect of over 55% in size
#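 Step one: seed 2,000 cells per well. Step two: pin-transfer compound or DMSO alongside 5-fluorouridine. Step three: incubate 16 hr, 37 °C, 5% CO2. Step four: add ONE-Glo, wait 30 min, read luminescence.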
# NPC1 promoter act – qHTS Assay for NPC1 Promoter Activators. Huh7 NPC1 promoter luciferase reporter, 24 h. Potency, µM (series often up to 9.22 µM), for the others: at the highest dose activation, most hits filed as activators. 320,000 compounds, 2.4% hits; note: % of control where 0% means no effect; nearly all actives have a fitted effect of over 60% in size
#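 NPC1 promoter–luciferase Huh7 cells; 24 h compound; luminescence.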
# FLuc counter – qHTS profiling assay for firefly luciferase inhibitor/activator using purifed enzyme and Km concentrations of substrates (counterscreen for miR-21 project). Luciferin 4-monooxygenase (Photinus pyralis), P08659. purified FLuc, Km substrates, luminescence inhibition. AID 588342, 2011. 360,000 compounds, 6.9% hits. Potency, µM (doses to about 57.5 µM), without a hit: at the highest dose activity change, negative = inhibition, most hits filed as inhibitors;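 note: plate controls were vehicle for no effect and reference inhibitor for full effect; nearly all actives have a fitted effect of over 55% in size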
# Target sequence (P08659 whole entry, looked up): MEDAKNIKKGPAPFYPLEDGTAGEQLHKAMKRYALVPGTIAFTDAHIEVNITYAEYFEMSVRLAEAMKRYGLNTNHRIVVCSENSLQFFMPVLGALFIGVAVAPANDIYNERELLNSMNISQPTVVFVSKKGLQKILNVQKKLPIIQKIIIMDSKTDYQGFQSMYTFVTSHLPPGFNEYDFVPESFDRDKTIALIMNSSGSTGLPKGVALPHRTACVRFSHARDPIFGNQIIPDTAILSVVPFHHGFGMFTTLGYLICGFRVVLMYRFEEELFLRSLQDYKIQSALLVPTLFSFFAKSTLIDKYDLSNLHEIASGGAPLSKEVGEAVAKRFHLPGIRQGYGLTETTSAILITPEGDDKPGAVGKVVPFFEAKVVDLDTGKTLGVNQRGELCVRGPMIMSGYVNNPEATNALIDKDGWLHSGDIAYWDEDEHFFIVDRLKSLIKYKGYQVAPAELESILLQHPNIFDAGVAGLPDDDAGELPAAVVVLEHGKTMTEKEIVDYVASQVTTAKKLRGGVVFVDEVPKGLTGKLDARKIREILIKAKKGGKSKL
#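 Purified P. pyralis luciferase, 10 nM final, with Km-level 10 uM D-luciferin and 10 uM ATP in 50 mM Tris acetate pH 7.5, 10 mM Mg acetate, 0.01% Tween-20, 0.05% BSA; 6-point qHTS titration about 60 µM downward; luminescence read.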
# Rab9 prom act – qHTS Assay for Rab9 Promoter Activators; 320,000 compounds, 2.8% hits; Potency, µM (highest dose often 9.22 µM), for inactives: at the highest dose activation, negative = inhibition, actives largely listed as activators; Huh7 Rab9 promoter-luciferase reporter, luminescence, 24 h; note: % of control where 0% means no effect; nearly all actives have a fitted effect of over 60% in size
#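 Stable Rab9-luc Huh7, 1500 cells/well, 2 h settle; cmpd in DMSO, 24 h, 37 °C/5% CO2; luciferase reagent 10 min RT; luminescence.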
# ELG1 genotox – qHTS screen for small molecules that induce genotoxicity in human embryonic kidney (HEK293T) cells expressing luciferase-tagged ELG1 | Potency, µM (highest dose often 46 µM), for the others: at the top dose activity change, positive = activation, actives largely listed as activators | HEK293T ELG1-luciferase reporter, luminescence, 16 h | 330,000 compounds, 1.3% hits; note: % of control where 0% means no effect; nearly all actives have a fitted effect of over 60% in size
#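 Step 1: seed 2,000 HEK293T ELG1-luciferase cells per well. Step 2: add compound or DMSO, incubate 16 hr at 37 °C. Step 3: ONE-Glo, 30 min at room temperature, read luminescence.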
# * hit, by the source's call; u = inconclusive; x = not tested or not shown; [ ] = another dose, or the depositor's remark. Calls come from the whole dose curve; as a rule, active = well fitted curve in the direction sought with a large enough effect; inconclusive = small, poorly fitted or top-dose-only effect, or another doubt; inactive = no such curve, though single readings can be large; an effect the other way counts as inactive or inconclusive. Potency is the fitted concentration of half-maximal effect.
SMILES,SMN2 splice enh,ELG1 repair inh,NPC1 promoter act,FLuc counter,Rab9 prom act,ELG1 genotox
CN(NS(=O)(=O)c1ccccc1)c1nc2ccccc2nc1C(F)(F)F,-14.5%,-6.0%,-2.2%,0.0%,-1.8%,-5.7%
Cc1nn2cc(-c3ccc(OC(C)C)cc3)nc2s1,6.4%,x,x,1.35µM*,x,x
CC(C)(C)c1ccc(OCC(=O)NNC(=S)NC(=O)c2ccco2)c(Br)c1,x,-10.5%,-3.9%,9.53µM*,2.8%,1.2%
CCC(C)(C)NC(=O)C1CCN(S(=O)(=O)c2cccs2)CC1,4.3%,17.4%,-0.5%,3.2%,3.9%,1.2%
O=S(=O)(Nc1cc(Sc2cccc3cccnc23)c(O)c2ccccc12)c1ccccc1,u,9.2µM*,-18.5%,u,-21.8%,-14.5%
Cc1cccc(C)c1OCC(=O)NCc1nnc(SCC(=O)NC2CCCCC2C)n1C (centres undefined),22.4µM*,0.0%,-1.3%,10.5%,1.2%,1.9%
COc1ccc(C(=O)NCCc2csc(-c3ccc(Cl)cc3)n2)cc1,x,x,x,12µM*,x,x
CS(=O)(=O)Nc1ccc(C2=NN(C(=O)c3cccc(F)c3)C(c3cccs3)C2)cc1 (centres undefined),x,16.4µM*,-3.6%,-1.7%,6.6%,-4.7%
Cn1c(CNc2ccccc2)nc2ccccc21,17.8µM*,u,3.98µM*,19µM*,3.16µM*,u
COc1ccc2[nH]c(C(=O)Nc3cccc(C)n3)cc2c1,x,u,0.631µM*,1.2µM*,0.501µM*,u
CCOC(=O)N1CCC(N2Cc3cccc(C(=O)Nc4ccccc4OC)c3C2=O)CC1,x,-10.0%,-3.5%,-0.7%,-7.1%,-10.3%
COc1cc(-c2nc(-c3cccc(C(F)(F)F)c3)no2)cc(OC)c1OC,-55.9%,23.1µM*,-4.2%,6.7%,-5.9%,6.2%
Cc1cc(C)cc(N(CC(=O)O)S(=O)(=O)c2c(C)[nH]c(=O)[nH]c2=O)c1,x,8.2%,-0.9%,-4.4%,-6.8%,-0.8%
O=c1[nH]c(COc2ccc(Cl)cc2Cl)nc2ccccc12,x,u,2.51µM*,1.69µM*,2.24µM*,9.2µM*
Cc1cccc2c(=O)c(C(=O)NCc3ccc(F)cc3)c[nH]c12,x,9.6%,5.2%,1.2%,-0.4%,8.7%
Cc1ccc(N(Cc2cc3ccccc3[nH]c2=O)C(=O)c2cccs2)cc1C,x,23.1µM*,-4.3%,-0.1%,-1.3%,-6.3%
O=C(N1CCN(S(=O)(=O)c2ccc(Cl)cc2)CC1)n1ccnc1,x,5.4%,x,x,x,-0.4%
CCc1ccc(-c2cn3nc(CC)sc3n2)cc1,27.0%,x,x,0.601µM*,x,x
CC(=O)Oc1ccc(N2C(=O)c3cccc4c([N+](=O)[O-])ccc(c34)C2=O)cc1,x,18.3µM*,-31.2%,-1.0%,8.7%,-23.7%
Fc1ccc(Nc2nnc(C(F)(F)F)s2)cc1Cl,x,u,-6.1%,-14.3%,-8.1%,-17.8%
O=C1C2CC=CCC2C(=O)N1Cc1nnc(-c2ccccc2Br)o1 (centres undefined),x,u,0.2%,u,1.8%,7.7%
O=C(O)c1ccc(-n2nnc3ccccc32)c([N+](=O)[O-])c1,x,u,-4.6%,u,9.1%,4.9%
C=CCn1nnnc1SCC(=O)Nc1cccc(OC)c1,-12.8%,-1.6%,1.2%,-2.7%,0.3%,8.6%
O=C(CSc1cn(Cc2ccccc2)c2ccccc12)Nc1nccs1,u,u,3.16µM*,0.849µM*,2.51µM*,4.61µM*
Cc1cc(N2CCCCC2)nc2ccc(NC(=O)c3cccc(Cl)c3)cc12,x,x,x,-0.7%,x,x
SMILES,SMN2 splice enh,ELG1 repair inh,NPC1 promoter act,FLuc counter,Rab9 prom act,ELG1 genotox
Cn1cnnc1SCC(=O)Nc1ccc(F)cc1F,x,-8.3%,-4.5%,6.2%,1.1%,2.0%
COc1ccc(-n2nc(C(=O)NCC(=O)N3CCOCC3)c3ccccc3c2=O)c(OC)c1,x,u,-2.2%,23.9µM*,-2.6%,4.5%
COC(=O)c1c(-c2ccc(Cl)cc2)noc1N1CCN(c2ccc(OC)cc2)CC1,x,x,x,-2.5%,x,x
CCOC(=O)N1CCc2c(sc(NCc3cccc(F)c3)c2C(=O)Nc2ccc(OCC)cc2)C1,x,x,x,23.9µM*,x,x
O=C1N(c2ccccc2)C(c2ccccc2)N2CCCN12 (centres undefined),x,u,-6.0%,2.2%,-1.1%,1.8%
O=[N+]([O-])c1cc2c(cc1/C=N/Nc1nc(Nc3ccccc3)nc(N3CCCCC3)n1)OCO2,-5.2%,5.6%,18.9%,2.13µM*,25.0%,8.6%
COc1ccc(CNC(=O)Cn2ncc3c([nH]c4ccccc43)c2=O)cc1,x,x,x,-1.2%,x,x
Cc1ccc2c(c1)sc(C)[n+]2CCCS(=O)(=O)[O-],-29.4%,14.9%,4.5%,-2.1%,-0.1%,0.7%
Cc1ccc(-c2nc(C#N)c(NCCc3ccccn3)o2)cc1,u,u,3.55µM*,u,u,u
Clc1ccc2c(c1)c1cc(Cl)ccc1n2CN1CCOCC1,-18.6%,1.1%,-9.5%,0.4%,0.0%,-1.5%
Cc1ccccc1Nc1c(-c2ccc(N3CCOCC3)cc2)nc2ccccn12,11.2µM*,x,x,0.239µM*,x,x
CC(Oc1ccc(C(=O)NC2CCCCC2)cc1)C(=O)O (centres undefined),u,3.1%,0.7%,0.4%,-3.8%,0.1%
Cc1[nH]n(-c2ccccc2)c(=O)c1C(=O)c1ccccc1,x,u,-3.9%,-14.3%,0.2%,-6.6%
COc1ccccc1C(=O)NCCOc1ccc(C)c(C)c1,x,16.4%,0.3%,2.6%,5.5%,-0.3%
O=Cc1cn(CC(=O)Nc2ccccc2)c2ccccc12,x,-19.2%,0.5%,-9.3%,-0.6%,-9.4%
Clc1ccc2noc(-c3ccccc3)c2c1,1.6%,u,2.1%,u,0.9%,-22.3%
C/C(=N\NC(=S)Nc1cc(S(=O)(=O)N2CCOCC2)ccc1Cl)c1ccccc1F,-82.3%,u,-5.2%,26.9µM*,-14.7%,7.9%

# Screens from PubChem BioAssay.
